# Measured values published in paper PMC7826789 (International Journal of Molecular Sciences, 2021).
# How the values were obtained:
# Details in all cases: Compound Concentration (nM):1000
# MET(Y1235D) = system: MET(Y1235D)
# MET = system: MET
# MINK = system: T1, MINK
# T1 construct: gene MINK1
# MKK7 = system: T2, MKK7
# T2 construct: gene MAP2K7
# MKNK1 = system: MKNK1
# MKNK2 = system: MKNK2
# MLCK = system: T3, MLCK
# T3 construct: gene MYLK3
# MLK1 = system: T4, MLK1
# T4 construct: gene MAP3K9
# MLK2 = system: T5, MLK2
# T5 construct: gene MAP3K10
# MLK3 = system: T6, MLK3
# T6 construct: gene MAP3K11
# MRCKA = system: T7, MRCKA
# T7 construct: gene CDC42BPA
# MRCKB = system: T8, MRCKB
# T8 construct: gene CDC42BPB
# MST1R = system: MST1R
# MST1 = system: T9, MST1
# T9 construct: gene STK4
# MST2 = system: T10, MST2
# T10 construct: gene STK3
# MST3 = system: T11, MST3
# T11 construct: gene STK24
# MST4 = system: MST4
# MTOR = system: MTOR
# MUSK = system: MUSK
# MYLK2 = system: MYLK2
# 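Further: KINOMEscan scanMAX binding as percent activity remaining versus control; lower means stronger binding.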
SMILES,Percent Control (MET(Y1235D)),Percent Control (MET),Percent Control (MINK),Percent Control (MKK7),Percent Control (MKNK1),Percent Control (MKNK2),Percent Control (MLCK),Percent Control (MLK1),Percent Control (MLK2),Percent Control (MLK3),Percent Control (MRCKA),Percent Control (MRCKB),Percent Control (MST1R),Percent Control (MST1),Percent Control (MST2),Percent Control (MST3),Percent Control (MST4),Percent Control (MTOR),Percent Control (MUSK),Percent Control (MYLK2)
COc1cccc(-c2c[nH]c3c(N/N=C/c4ccncc4)ncnc23)c1 [GW814408X],75%,64%,33%,100%,57%,30%,95%,61%,76%,73%,100%,100%,88%,100%,100%,74%,21%,100%,100%,68%
COc1cc(C=NNc2ncnc3c2cnn3-c2ccccc2)ccc1O [GW513184X],57%,36%,48%,100%,100%,50%,98%,48%,83%,50%,100%,100%,29%,100%,94%,100%,58%,93%,100%,43%
CN(C)CCNC(=O)Nc1ccc(N(C)c2ccnc(Nc3ccc(CS(C)(=O)=O)cc3)n2)cc1.Cl [GW830900A],57%,21%,59%,100%,100%,53%,100%,97%,99%,100%,95%,96%,100%,100%,100%,91%,66%,97%,78%,100%
CCc1ccc(Oc2nccc(-c3c(-c4ccc(F)cc4)ncn3C3CCNCC3)n2)cc1 [SB-242719],100%,93%,36%,90%,83%,100%,76%,85%,100%,71%,68%,17%,100%,88%,66%,90%,61%,89%,100%,80%
O=C(Nc1n[nH]c2nc(-c3ccc(O)cc3)c(Br)cc12)C1CC1 [SB-725317],100%,100%,42%,100%,49%,90%,67%,100%,100%,100%,100%,100%,100%,100%,100%,100%,77%,100%,100%,5.9%
COc1ccc2cc(-c3c(-c4ccncc4)nc(-c4ccc(S(C)(=O)=O)cc4C)n3C)ccc2c1 [SB-633825],100%,80%,43%,89%,66%,73%,90%,63%,79%,82%,93%,88%,85%,66%,60%,100%,82%,100%,99%,100%
COc1cc(N2CCN(C(C)C)CC2)ccc1Nc1nc(Nc2ccc(F)cc2C(=O)NC[C@@H](O)CO)c2cc[nH]c2n1 [GSK1392956A],100%,100%,80%,100%,61%,97%,96%,100%,100%,100%,100%,100%,100%,100%,92%,90%,94%,100%,100%,100%
Cl.c1ccc(Cc2nc3ccc(Nc4ncnc5ccccc45)cc3[nH]2)cc1 [GR269666A],91%,100%,92%,100%,86%,100%,100%,100%,100%,91%,100%,100%,100%,100%,100%,100%,100%,100%,100%,100%
Nc1ncnc2occ(-c3ccc(NC(=O)Nc4cc(C(F)(F)F)ccc4F)cc3)c12 [GW770249X],60%,89%,52%,100%,55%,3.9%,88%,66%,18%,54%,100%,100%,100%,100%,83%,82%,59%,100%,1.4%,83%
COc1cc(C)c(N(C)C(=O)CN(C)C)cc1Nc1nc(Nc2cccc(F)c2C(N)=O)c2cc[nH]c2n1 [GSK2219385],99%,65%,86%,97%,75%,98%,78%,55%,100%,100%,100%,94%,100%,100%,85%,93%,100%,100%,84%,100%
CCS(=O)(=O)c1ccc(OC)c(Nc2ncc(-c3cccc(F)c3)o2)c1 [GW621970X],100%,100%,72%,100%,70%,100%,100%,100%,95%,100%,100%,100%,100%,100%,100%,100%,93%,100%,100%,98%
NS(=O)(=O)c1ccc(N/N=C2\C(=O)Nc3ccc(Cl)cc32)cc1 [GW280670X],100%,100%,25%,100%,100%,100%,85%,100%,98%,96%,100%,100%,100%,100%,100%,100%,63%,100%,100%,100%
COc1ccc(COc2ccc(Cc3cnc(N)nc3N)cc2OC)cc1 [GW632580X],100%,95%,85%,80%,76%,100%,100%,85%,53%,90%,100%,100%,100%,85%,73%,97%,90%,96%,100%,100%
CCn1c(-c2nonc2N)nc2c(C#CC(C)(C)O)nc(OCCNC)cc21.Cl [GSK949675],100%,97%,100%,100%,98%,100%,100%,100%,100%,100%,100%,100%,100%,100%,100%,100%,100%,85%,100%,98%
COc1ccccc1-c1cc(/C=C2\C(=O)Nc3ncc(Br)cc32)cc(Br)c1O [GW442130X],100%,92%,93%,100%,100%,100%,100%,99%,100%,100%,100%,100%,100%,100%,95%,100%,100%,77%,100%,97%
Cl.O=C(O[C@H]1CN[C@H](C#Cc2cc3ncnc(Nc4ccc5c(cnn5Cc5ccccc5)c4)c3s2)C1)N1CCOCC1 [GSK200398A],100%,100%,98%,75%,70%,47%,100%,100%,100%,92%,100%,86%,100%,100%,100%,83%,100%,100%,100%,100%
Cl.O=C(Nc1ccc(Oc2ccc3[nH]c(NC(=O)c4ccccc4)nc3c2)cc1)Nc1cc(C(F)(F)F)ccc1F [GW709042A],59%,64%,93%,100%,64%,26%,100%,100%,47%,73%,85%,90%,100%,73%,100%,100%,69%,82%,19%,91%
NS(=O)(=O)c1ccc(N/N=C2\C(=O)Nc3ccc(C(=O)NCCc4c[nH]cn4)cc32)cc1 [GW300660X],100%,100%,43%,100%,100%,100%,100%,100%,100%,100%,100%,100%,100%,100%,60%,100%,25%,91%,100%,100%
COC(=O)Nc1nc2ccc(Oc3ccc(NC(=O)Nc4cc(C(F)(F)F)ccc4F)cc3)cc2s1.Cl [GW693917A],6.6%,33%,79%,97%,45%,31%,99%,97%,85%,100%,90%,96%,100%,100%,100%,95%,72%,100%,9.7%,47%
NS(=O)(=O)c1ccc(N/N=C2\C(=O)Nc3ccc(C(=O)NCc4ccncc4)cc32)cc1 [GW300657X],91%,100%,34%,93%,56%,78%,45%,89%,99%,100%,100%,98%,100%,100%,45%,73%,75%,97%,83%,100%
